Reference: PubChem BioAssay AID463173 (ICCB-Longwood Screening Facility, Harvard Medical School, 2010)
Among all 52,000 compounds or so, about 1,700 (3.3%) were called active. The entries come from a sample that favours actives as a whole. A number with no mark means an inactive call. Cut-off read from the data, not from the text of the source: active = survival mostly below about 52% (no sharp cut-off); inactive = mostly above about 56%.

What follows are compounds tested on Wild type (assay: S. aureus survival, RN4220 and DeltatarO strains – OD600, teichoic acid synthesis inhibitors, primary screen (AID 463173)). Conditions: S. aureus RN4220 wild type/DeltatarO growth, OD600, 18 h, active compounds read low, screened at 18.75 µg/mL (by protocol).

Row | SMILES | survival
1 | COC(=O)c1scc(-c2ccc(C)cc2)c1S(=O)(=O)N1CCN(c2ccccc2)CC1 | 64%
2 | Cc1cccc(-c2noc(-c3cccnc3NCc3ccccc3Cl)n2)c1 | 79%
3 | CCOc1ccc(CCNC(=O)c2cnc3c(-c4ccc(F)cc4)c(C)nn3c2C)cc1OCC | 159%
4 | Cc1cc(N(C)Cc2ccccc2)n2nc(-c3ccc(C(C)(C)C)cc3)nc2n1 | 77%
5 | CCNC(=O)c1c(C)oc2ncn(C)c(=O)c12 | 119%
6 | CCOc1c(CC2C(=O)Nc3ccc(Br)cc32)cccc1OC (centres undefined) | 99%
7 | CC(C)=CCc1c(O)cc(O)c2c1OC(c1ccccc1)CC2=O (centres undefined) | 1% (active)
8 | Cc1cccc(C(=O)Nc2nc(-c3nnn(-c4cc(F)ccc4F)c3C)ns2)c1 | 133%
9 | CCOC(=O)c1c(NC(=O)c2cc(Cl)ccc2Cl)sc2c1CCCC2 | 76%
10 | COc1cc(OC)c(Nc2c3c(nc4nc(-c5cccs5)nn24)CCCC3)cc1Cl | 85%
11 | O=C(Nc1ccc(F)cc1)N1CCN(C(=O)c2nsc3ccccc23)CC1 | 14% (active)
12 | CCN1C(=O)C(C2SC(=S)N(CC)C2=O)SC1=S (centres undefined) | 98%
13 | COc1ccc(-c2nc(SCC(=O)N3CCN(c4ccc(F)cc4)CC3)n[nH]2)cc1 | 85%
14 | COc1ccccc1CNC(=O)CCC1N=C2c3ccccc3N=C(SCc3ccc(Cl)cc3)N2C1=O (centres undefined) | 0% (active)
15 | Cc1ccc(NC(=O)CSc2nc3ccccc3n2CC(=O)N(C)C2CCCCC2)cc1C | 78%
16 | CCOc1ccc(Nc2c(S(=O)(=O)c3ccc(Cl)cc3)cnc3ccc(OC)cc23)cc1 | 88%
17 | CCOC(=O)c1cnc2ccc(Cl)cc2c1Nc1ccc(OCC)cc1 | -3% (active)
18 | COc1ccc(CCNS(=O)(=O)c2ccc(F)c(C(=O)Nc3ccc(Cl)cc3)c2)cc1OC | 126%
19 | Cc1ccc(C(=O)ON=C2CCN(C)CC2)cc1 | 108%
20 | Cc1nc(SCC(=O)Nc2nsc(-c3ccc(C(C)(C)C)cc3)n2)c2c3c(sc2n1)CCCC3 | 92%
21 | CCc1nc(SCc2ccccc2)[nH]c(=O)c1C | 102%
22 | CCOc1ccc2[nH]c(=O)c(-c3nc4cccc(C)n4c3NCc3ccco3)cc2c1 | 108%
23 | Cn1cnnc1SCC(=O)Nc1ccc(C#N)cc1 | 71%

Row | SMILES | survival
24 | Cc1nc(C)c(CC(=O)O)c(=O)[nH]1 | 112%
25 | CCC(=O)N1CCc2cc(S(=O)(=O)NC(C(=O)NCc3ccccc3Cl)C(C)C)ccc21 (centres undefined) | 84%
26 | O=C(Cn1c(=O)c2ccccc2n(CC(=O)Nc2ccccc2F)c1=O)NCCc1ccccc1 | 89%
27 | Cc1nn(-c2ccccc2)c(-n2cccc2)c1C(=O)NCc1ccccc1Cl | 1% (active)
28 | CCC(CC)C(=O)Nc1cc(-c2cccc(C)c2)nn1-c1ccccc1 | 69%
29 | CCCc1cc(=O)oc2cc(C)c3c(-c4ccccc4)coc3c12 | 66%
30 | O=C(NCc1cccc(Cl)c1)c1cnc(N2CCCCC2)c2ccccc12 | 89%
31 | COc1ccc(-c2oc3ncn4nc(-c5cccc(C)c5)nc4c3c2-c2ccc(OC)cc2)cc1 | 68%
32 | CCCCN(CC)CCNC(=O)CCn1cnc2onc(-c3ccc(F)cc3)c2c1=O | 72%
33 | COc1ccc(Nc2cc(C(=O)NCCCN(C)C3CCCCC3)c3ccccc3n2)cc1 | 99%
34 | CC(C)/C=N/NC(=O)c1ccc2c(c1)NC(=O)C(C)(C)O2 | 108%
35 | O=S(=O)(c1cccc(Cl)c1)c1nnn2c1nc(NCc1ccc3c(c1)OCO3)c1sccc12 | 80%
36 | Cc1ccc(NC(=O)C(CC(C)C)N2Cc3ccccc3C2=O)cc1F (centres undefined) | -6% (active)
37 | COc1ccc2c(c1)c1c(c(=O)n(Cc3ccccc3)c(=O)n1Cc1ccccc1)n2C | -3% (active)
38 | COc1cc(Cl)c(C)cc1NC(=O)CC(c1ccc(F)cc1)N1Cc2ccccc2C1=O (centres undefined) | -2% (active)
39 | Cc1nc2nc(SCC(=O)NCc3ccccc3Cl)nn2c(C)c1Cc1ccccc1 | 68%
40 | Cc1ccc(C(=O)Nc2c(C)nc3ccccn3c2=O)cc1C | 69%
41 | CCn1nc(C)c2c(-c3ccccc3)cc(=O)n(C(C)C(=O)Nc3ccc(OC)c(OC)c3)c21 (centres undefined) | 59%
42 | Cc1cccc(NCc2nc3ccccc3n2CCOc2ccccc2C)c1 | -18% (active)
43 | O=C(O)c1ccc(-c2nc3ccccc3[nH]2)cc1 | 106%
44 | CCCn1cc(S(=O)(=O)c2ccccc2)c(=O)c2cc(F)c(N3CCCC(C)C3)cc21 (centres undefined) | 71%
45 | COc1ccccc1CNC(=O)CCC(=O)N1CC2CCCN2c2ccccc21 (centres undefined) | 80%
46 | Cc1ccc(-c2csc(=Nc3ccccc3)n2CCCO)cc1 | -7% (active)

Row | SMILES | survival
47 | CCOC(=O)c1ccc(NC(=O)CC2C(=O)N(c3ccc(F)cc3)C(=O)N2Cc2ccc(C)cc2)cc1 (centres undefined) | 61%
48 | CCOC(=O)c1cnc2ccc(OC)cc2c1NCCc1ccc(OC)c(OC)c1 | 78%
49 | CC(C)(C)c1ccc(OCc2nc3ccccc3n2CCOc2ccccc2)cc1 | 7% (active)
50 | COC(=O)c1c(NC(=O)COc2ccc(Cl)cc2)sc(C)c1C | 73%
51 | COC(=O)c1c(NC(=O)c2c(OC)cccc2OC)sc2c1CCCC2 | 3% (active)
52 | Cc1c(Cl)cccc1NC(=O)C(CCS(C)(=O)=O)N1Cc2ccccc2C1=O (centres undefined) | 74%
53 | Cc1nc2ccccc2c(=O)n1CC(C)C | 106%
54 | Cc1ccccc1NC(=O)CSc1nnc(C)c(=O)[nH]1 | 89%
55 | CC(=O)Nc1cccc(NC(=O)CSc2ccc(-c3sc(-c4ccccc4)nc3C)nn2)c1 | 17% (active)
56 | CC(C)(C)OC(=O)N1CCC(c2c(C(=O)N3CCN(c4ncccn4)CC3)cnn2-c2ccc(F)cc2)CC1 | -1% (active)
57 | Cc1ccc2cc(C#N)c(SCC(=O)NCc3ccco3)nc2c1 | 103%
58 | CCOC(=O)c1c(-c2ccccc2)csc1NC(=O)c1cc(-c2cccc(OC)c2)on1 | 72%
59 | CN(C(=O)c1cc2c(Cl)nc3ccccc3c2s1)c1cccc(C(F)(F)F)c1 | 80%
60 | CCOc1ccc(CCNC(=O)c2cnc3c(-c4ccccc4)c(C)nn3c2C)cc1OCC | -3% (active)
61 | Cc1ccc(S(=O)(=O)C2(C(=O)Nc3ccc(Cl)c(C(F)(F)F)c3)CC2)cc1 | 41% (active)
62 | Cc1ccc(NC(=O)CN2CCCN(Cc3ccccc3Cl)S2(=O)=O)c(C)c1 | -1% (active)
63 | Cc1cccc(-c2nc3ccccc3o2)c1 | 119%
64 | CCn1c(SC)nnc1C1CCCN(C(=O)Cc2cccnc2)C1 (centres undefined) | 89%
65 | CCOC(=O)C1CCN(C(=O)Cn2ncc3c4ccccc4n(Cc4ccc(F)cc4)c3c2=O)CC1 | 80%
66 | CCOC(=O)c1c(SCC(=O)Nc2nc3ccccc3s2)nc(=O)[nH]c1C | 1% (active)
67 | CCc1cc(=O)[nH]c(SCc2nc(-c3ccccc3)no2)n1 | 87%
68 | Cc1cccc(-c2nc(SCC(=O)NCC3CCCO3)c3c(=O)n(C)c(=O)n(C)c3n2)c1 (centres undefined) | 128%
69 | Cc1ccc(NC(=O)Cn2c(=O)n(Cc3ccco3)c(=O)c3sc4ccccc4c32)cc1C | 126%

Row | SMILES | survival
70 | COC(=O)c1ccc(NC(=O)C2(S(=O)(=O)c3ccc(C)cc3)CC2)cc1 | 133%
71 | CCC1CCCCN1C(=O)COc1ccc(F)cc1 (centres undefined) | 113%
72 | COc1ccc(C(C(=O)NCc2ccccc2)N(Cc2ccco2)C(=O)c2cnccn2)cc1 (centres undefined) | 101%
73 | Cc1ccc(NC(=O)CN2C(=O)C(C)(C)c3cc(S(=O)(=O)N4CCCCC4)ccc32)c(Br)c1 | 63%
74 | COc1ccccc1N1CCN(C(=O)c2cc(S(=O)(=O)N3CCC(C)CC3)cn2C)CC1 | 0% (active)
75 | COc1ccc(-c2cc(OC(=O)c3cccc(Cl)c3)c3c(C)oc(C)c3c(=O)c2)cc1OC | 76%
76 | COc1cccc(C2C(C(=O)Nc3ccc(C)cc3C)=C(C)Nc3c(C(=O)Nc4cccc(C)c4)cnn32)c1OC (centres undefined) | 78%
77 | Cc1ccc(C(=O)CSc2nc3cc(C(=O)NC4CCCC4)ccc3c(=O)n2CC2CCCO2)c(C)c1 (centres undefined) | 63%
78 | Cc1ccc(S(=O)(=O)c2c(O)cc(C)c(NS(=O)(=O)c3ccc(Br)cc3)c2C)cc1 | -1% (active)
79 | COc1ccc(N2CC(NC(=O)c3cc4ccccc4o3)CC2=O)cc1OC (centres undefined) | 70%
80 | CCOC(=O)N1CCc2c(sc(NCc3sccc3C)c2C(=O)Nc2cc(OC)ccc2OC)C1 | 65%
81 | CCCCn1c(=N)n(CCOc2ccccc2OC)c2ccccc21 | 81%
82 | CCSc1nc2c(c(=O)[nH]c(=O)n2C)n1CC(O)COc1ccc(Cl)cc1 (centres undefined) | 161%
83 | CCc1ccc(-n2c(N3CCN(c4cccc(C)c4C)CC3)nc3ccccc3c2=O)cc1 | 81%
84 | COc1ccc(Nc2nn(-c3ccc(OC(F)(F)F)cc3)nc2C(C)=O)cc1 | 95%
85 | CC(C)n1c(N2CCN(Cc3ccc(Cl)cc3)CC2)nc2ccccc21 | 128%
86 | COc1ccccc1CNC(=O)c1oc2ccc3c(c2c1C)C(=O)CC(C)(C)O3 | 59%
87 | CC1=C(C(=O)Nc2ccc(C)cc2C)C(c2cccs2)n2nc(SCc3cccc(C)c3)nc2N1 (centres undefined) | 126%
88 | CCOC(=O)CSc1ncnc2sc3c(c12)CCC3 | 100%
89 | CCn1c(CNc2cccc(Cl)c2)nnc1SCc1ccccc1 | 105%
